RecA splice inh: inhibitors of M. tuberculosis RecA intein splicing; 290,000 compounds, 0.75% hits; cell-free RecA intein splicing, fluorescence; AID 2221; inhibition, % (test concentration not listed); in the data active = inhibition above about 30%; inconclusive = no clear call, values can overlap the other calls
Target sequence (P9WHJ3 whole entry, looked up, canonical isoform): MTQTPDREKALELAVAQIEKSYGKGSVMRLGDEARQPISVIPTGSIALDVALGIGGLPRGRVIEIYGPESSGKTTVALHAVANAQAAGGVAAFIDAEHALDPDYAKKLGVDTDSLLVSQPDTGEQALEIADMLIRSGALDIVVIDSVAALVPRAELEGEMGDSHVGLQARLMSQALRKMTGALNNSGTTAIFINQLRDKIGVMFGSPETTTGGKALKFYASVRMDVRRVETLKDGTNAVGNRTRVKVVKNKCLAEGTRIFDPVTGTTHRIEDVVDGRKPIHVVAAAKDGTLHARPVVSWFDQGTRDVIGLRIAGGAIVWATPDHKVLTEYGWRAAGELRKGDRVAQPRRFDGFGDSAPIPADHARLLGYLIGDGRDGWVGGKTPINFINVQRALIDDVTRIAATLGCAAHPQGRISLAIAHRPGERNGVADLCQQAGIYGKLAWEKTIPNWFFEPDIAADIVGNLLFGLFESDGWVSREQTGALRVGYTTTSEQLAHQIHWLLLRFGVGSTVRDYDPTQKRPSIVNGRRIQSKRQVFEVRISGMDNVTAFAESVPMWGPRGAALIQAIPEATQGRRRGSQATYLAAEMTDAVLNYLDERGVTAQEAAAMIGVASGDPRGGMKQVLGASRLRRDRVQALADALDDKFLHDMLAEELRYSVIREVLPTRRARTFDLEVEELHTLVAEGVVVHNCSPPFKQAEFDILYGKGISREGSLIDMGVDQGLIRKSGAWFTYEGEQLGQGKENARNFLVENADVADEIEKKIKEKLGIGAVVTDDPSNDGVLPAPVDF
Rv3671c inh: inhibits the M. tuberculosis serine protease Rv3671c; inhibition, % at 5.96 µM; 320,000 compounds, 0.048% hits; AID 2606; in the data active = inhibition above about 38%;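 also: extracellular domain of Rv3671c used as enzyme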
CCHFV vOTU inh: CCHFV vOTU protease inhibition; inhibition, % at 11.5 µM; 370,000 compounds, 0.55% hits; Pep-AMC fluorescence; in the data active = inhibition above about 30%
Mtb betalactam: beta-lactam sensitization of Mtb H37Rv; M. tuberculosis H37Rv growth with meropenem, percent inhibition; inhibition, % at 25 µM; 330,000 compounds, 0.27% hits; AID 434955;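 also: growth measured after seven days incubation then overnight dye step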
UGM FP inh: Mtb UDP-galactopyranose mutase inhibition | P9WIQ1 | purified UGM, fluorescence polarization probe displacement | inhibition, % at 10 µM | 320,000 compounds, 0.06% hits | AID 504406; in the data active = inhibition above about 10%, passing the limit was not always enough; inconclusive = no clear call, values can overlap the other calls
GFP chromophore: counter-screen: blocks GFP chromophore formation; EC50, µM; AID 434968; shares compounds with RecA splice inh; cell-free GFP chromophore formation, fluorescence; 2,100 compounds, 83% hits
Of the large screens only hits and unclear results are named; the others gave an inactive call (follow-up assays come after a bar, where shown). This is a sample that favours compounds with a hit; in the whole collection about 1.2% have one here. Unless noted, no rule for the calls is given here.

O=c1c2ccccc2nc(-c2ccccc2)n1-c1ccccc1	none
O=c1[nH]c(O)c(N=Nc2cc([N+](=O)[O-])ccc2O)c(=O)[nH]1	RecA splice inh 73.1 | GFP chromophore 12
CCc1ccc2c(c1)C(NC(C)=O)C(=O)N2CCN1CCOCC1 (stereo unspecified)	RecA splice inh 49 | GFP chromophore inactive
CC(C)CNc1cccc2c1S(=O)(=O)N(Cc1cn(Cc3ccc(C(F)(F)F)cc3)nn1)Cc1ccccc1O2	none (no result: RecA splice inh, Rv3671c inh, Mtb betalactam, UGM FP inh)
CCOC(=O)c1ccc(NC(=O)Cn2ncc(Cl)c(Cl)c2=O)cc1	RecA splice inh 62.1 | GFP chromophore 12.9
CCCN1C(=O)C(NC(C)=O)c2ccccc21 (stereo unspecified)	none
COC(=O)C1CN(Cc2ccccc2)CCS(=O)(=O)N1Cc1cn(Cc2ccccc2)nn1 (stereo unspecified)	none (no result: RecA splice inh, Rv3671c inh, Mtb betalactam, UGM FP inh)
O=S1(=O)c2ccc(N3CCN(Cc4ccccc4F)CC3)cc2Oc2ccccc2CN1Cc1cn(Cc2ccc(C(F)(F)F)cc2)nn1	none (no result: RecA splice inh, Rv3671c inh, Mtb betalactam, UGM FP inh)
CN1C(=O)N(C)C(=O)C2(Cc3cc(N)ccc3N3CCN(c4ccccc4F)CC32)C1=O (stereo unspecified)	none
Nc1nc(-c2ccco2)nn1C(=O)c1ccc(Cl)cc1	RecA splice inh 34 | GFP chromophore inactive
CC1=NN(Cc2ccccc2)C(=O)C1C(c1ccncc1)C(C#N)C#N (stereo unspecified)	RecA splice inh 68.1 | GFP chromophore 17.7
CC(=O)N(Cc1c(C)nn(-c2ccccc2)c1Cl)c1ccc(Cl)cc1	none
Cn1c(/C=N/Nc2nc3ccccc3[nH]2)nc2ccccc21	none
COC(=O)[C@H]1C[C@@]2(N3CCCCC3)c3ccccc3N(S(=O)(=O)c3ccccc3)[C@H]2N1	none (no result: RecA splice inh, Rv3671c inh, Mtb betalactam, UGM FP inh)
CN1CCN2c3ccc(N)cc3CC3(C(=O)NC(=O)NC3=O)C2C1 (stereo unspecified)	RecA splice inh 55 (no result: Rv3671c inh, Mtb betalactam, UGM FP inh) | GFP chromophore inactive
COc1ccc(C2C(C(=O)N3CCC(C)CC3)CC(=O)N2c2ccc(OC)cc2)cc1 (stereo unspecified)	none (no result: RecA splice inh, Rv3671c inh, Mtb betalactam, UGM FP inh)
O=C(CCc1ccccc1)N[C@H]1[C@@H](OC(=O)C2CC2)CCC[C@@]12C(=O)N(Cc1ccccc1)c1ccccc12	none (no result: RecA splice inh, Rv3671c inh, Mtb betalactam, UGM FP inh)
O=C(O)COc1ccccc1C=NNC(=O)Cc1cc(=O)[nH][nH]1	none (no result: RecA splice inh, Rv3671c inh, Mtb betalactam, UGM FP inh)
CC(=O)Nc1ccc(C(/C=C/c2ccccc2)Cc2ccccc2)cc1 (stereo unspecified)	none (no result: RecA splice inh, Rv3671c inh, Mtb betalactam, UGM FP inh)
Oc1ccc(N=Cc2ccc(-c3cccs3)s2)cc1	RecA splice inh 44.9 | GFP chromophore inactive
CSCCNCc1c(C(=O)N2CCOCC2)nc2c(C)cccn12	none
Cc1ccc(C(=O)OCn2ncc(Cl)c(Cl)c2=O)cc1	RecA splice inh 74.9 | GFP chromophore 6.36
O=C(c1ccc(Cl)c(Cl)c1)N1CCC(Oc2cccnc2)CC1	none (no result: RecA splice inh, Rv3671c inh, Mtb betalactam, UGM FP inh)
Cc1ccc(C(c2c(C)[nH][nH]c2=O)c2c(C)[nH][nH]c2=O)cc1[N+](=O)[O-]	RecA splice inh 99 | GFP chromophore 0.49
CC(C)(C)NC(=O)C(c1cccs1)N(CC1CCCO1)C(=O)c1ccc(-c2ccccc2)[nH]1 (stereo unspecified)	RecA splice inh 33 | GFP chromophore inactive
CCOc1cc(C(c2c(C)[nH][nH]c2=O)c2c(C)[nH][nH]c2=O)cc(Br)c1OC	RecA splice inh 93 | GFP chromophore 0.49
O=S(=O)(Cc1ccccc1)NCc1cccnc1	Mtb betalactam inconclusive
CN1CC=C(c2ccccc2)N(c2ccc(Br)cc2)C1=O	none (no result: RecA splice inh, Rv3671c inh, Mtb betalactam, UGM FP inh)
C/C(CC(=O)Nc1cc(C)ccn1)=N\NC(=O)C(=O)NC(C)C	RecA splice inh 64 | GFP chromophore 39
CCOC(=O)N1C(=O)[C@@](c2ccc(Cl)cc2)(C(C)C)N1C(=O)OCC	RecA splice inh 48.7 | GFP chromophore 33
Cc1nc(NCc2cccnc2)c2c3c(sc2n1)CCCC3	none
COc1cc(-c2cc(C(=O)Nc3c(Cl)cc(Cl)cc3Cl)c3ccccc3n2)cc(OC)c1OC	none
CCCCCCn1cc(CN2CC=CS2(=O)=O)nn1	none (no result: RecA splice inh, Rv3671c inh, Mtb betalactam, UGM FP inh)
CC(C)Cn1c(/C=N/Nc2nc3ccccc3[nH]2)nc2ccccc21	none (no result: Rv3671c inh, Mtb betalactam, UGM FP inh)
O=C(Cc1cc(=O)[nH][nH]1)N/N=C/c1cccc(Cl)c1Cl	RecA splice inh 94.4 | GFP chromophore 10.5
O=C1N2Cc3ccccc3C2CS(=O)(=O)N1Cc1ccccc1 (stereo unspecified)	none (no result: RecA splice inh, Rv3671c inh, Mtb betalactam, UGM FP inh)
CCOC(=O)c1nnn(-c2nonc2-n2cccc2)c1CCl	RecA splice inh 70.1 | GFP chromophore 11.9
Cc1nn(-c2ccccc2)c(Cl)c1C(=O)NCC(=O)O	none
Clc1cccc(OCCn2ccnc2)c1	none
CCCC[C@H](CCCc1ccc(F)cc1)CCC(=O)N(c1ccccc1)c1ccccc1	none (no result: RecA splice inh, Rv3671c inh, Mtb betalactam, UGM FP inh)
O=C(C[n+]1cccc2ccccc21)c1ccc(Br)cc1	none
COC(=O)COc1c(Cl)cc(C(c2c(C)[nH][nH]c2=O)c2c(C)[nH][nH]c2=O)cc1OC	RecA splice inh 96 (no result: Rv3671c inh) | GFP chromophore 0.58
c1ccc(-c2c[nH]c3cccc(-c4cc5ccccc5o4)c23)cc1	none (no result: RecA splice inh, Rv3671c inh, Mtb betalactam, UGM FP inh)
CCN(CCN(C)C)C(=O)c1ccc2c(c1NCCO)C(=O)c1ccccc1C2=O	RecA splice inh 48 | GFP chromophore inconclusive
O=C(O)c1ccc(NC2=C(Cl)C(=O)c3ccccc3C2=O)cc1	RecA splice inh 98 | GFP chromophore 2.2
N#C/C(=C/c1ccncc1)c1nc2ccccc2s1	RecA splice inh 73.6 | GFP chromophore 21.6
Cc1ccsc1S(=O)(=O)n1c(CN2CCOCC2)nc2ccccc21	none (no result: RecA splice inh, Rv3671c inh, Mtb betalactam, UGM FP inh)
CCOC(=O)c1nnn(-c2nonc2-n2cccc2)c1CN1CCC(C)CC1	none
Cc1cccn2c(CNCC3(c4ccccc4)CCCC3)c(C(=O)N3CCOCC3)nc12	none | GFP chromophore inactive
O=C(Cn1ncc(Cl)c(Cl)c1=O)c1ccc2c(c1)OCCO2	none (no result: RecA splice inh)
O=C(NCCN1CCC(Cc2ccccc2)CC1)C1CCCN(S(=O)(=O)c2ccc([N+](=O)[O-])cc2)C1 (stereo unspecified)	none (no result: RecA splice inh, Rv3671c inh, Mtb betalactam, UGM FP inh)
O=C(OCn1ncc(Cl)c(Cl)c1=O)c1ccc(C(F)(F)F)cc1	RecA splice inh 80.1 (no result: Rv3671c inh, Mtb betalactam, UGM FP inh) | GFP chromophore 1.39
O=C(Cc1cc(=O)[nH][nH]1)N/N=C/C(Cl)=C/c1ccccc1	RecA splice inh 81.3 | GFP chromophore 5.98
[O-]C1=N/[N+](=C/c2ccc(Cl)cc2)CC1	RecA splice inh 73 | GFP chromophore 29
O=C(Cc1cc(=O)[nH][nH]1)N/N=C/c1cccc2ccccc12	RecA splice inh 94.1 | GFP chromophore 7.28
Clc1ccc(OCCCn2ccnc2)c(Br)c1	none
O=c1[nH][nH]c(C(F)(F)F)c1C=Nc1ccccc1	none (no result: RecA splice inh)
CS(=O)(=O)c1ccc(C(=O)OCc2nnc(-c3ccc(Cl)cc3)o2)cc1[N+](=O)[O-]	RecA splice inh 67 (no result: CCHFV vOTU inh) | GFP chromophore 6.8

Screening data as filed in PubChem.
